From PubChem BioAssay (EPA / NIEHS) come the findings set out here.

A short description of assay [1]: ACEA_ER_80hr: ACEA Biosciences xCELLigence Real-Time Cell Analysis on Estrogen Receptor Agonism for Proliferation (AID 2282667; active = hit-call score of the fitted dose curve at least 0.9, where 1 is the maximum). Conditions: T47D proliferation, impedance (xCELLigence), 80 h. The essentials: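 Impedance readout (RT-CES) of T47D proliferation at 80 h post-dose; gain of signal vs DMSO baseline. Compounds: 8 conc, 1:4 serial, top 100 uM final, ≤0.5% DMSO; biological duplicate.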

In assay [2] the target is CCAAT/enhancer-binding protein beta (Homo sapiens) (UniProt P17676). In words: ATG_C_EBP_CIS: Attagene CIS-FACTORIAL HepG2 Assay for human CCAAT/Enhancer Binding Protein (C/EBP) beta (AID 2282927). Conditions: HepG2 Attagene cis-factorial transcription factor reporter; actives raise or lower the signal. The essentials:
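Following a 24 h incubation with test chemical, transfected HepG2 cells yielded RNA whose reporter transcripts were quantified by RT-PCR and fluorescent capillary electrophoresis, with DMSO serving as baseline for bidirectional fitting.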

Assay [3] is described as follows: ATG_CMV_CIS: Attagene CIS-FACTORIAL HepG2 Assay for human CMV (Internal Marker) (AID 2282928).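 Note: endpoint acts as a background internal control marker rather than a target.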 The conditions noted are these: HepG2 CMV promoter reporter, transcription factor profiling; actives raise or lower the signal. The essentials: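 CMV internal-marker background readout in transiently transfected HepG2 cells bearing cis-regulated reporter units. Reporter mRNA is measured 24 h after dosing by RT-PCR and capillary electrophoresis, with bidirectional fitting against DMSO.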

Assay [4] is described as follows: ATG_DR4_LXR_CIS: Attagene CIS-FACTORIAL HepG2 Assay for human Liver X Receptor (LXR), DR4 submotif (AID 2282929). Conditions: HepG2 Attagene DR4 cis-reporter, mRNA transcription; actives raise or lower the signal. The essentials:
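Fluorescence intensity of labelled reporter cDNA fragments, separated by capillary electrophoresis, gives the signal. HepG2 cells bearing cis-regulated reporter constructs were treated 24 h; activity fitted bidirectionally relative to DMSO negative control.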

Assay [5] concerns the target Aryl hydrocarbon receptor (Homo sapiens) (UniProt P35869). In words: ATG_Ahr_CIS: Attagene CIS-FACTORIAL HepG2 Assay for human Aryl Hydrocarbon Receptor (Ahr) (AID 2282930). Conditions: HepG2 AhR cis-factorial reporter transcription; actives raise or lower the signal. The essentials:
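Values derive from bidirectional fitting against DMSO negative control. Underlying signal: cis-element reporter mRNA in transiently transfected HepG2, harvested 24 h post-dose and measured by RT-PCR plus capillary electrophoresis.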

Assay [6] in a line: ATG_AP_1_CIS: Attagene CIS-FACTORIAL HepG2 Assay for human Activator Protein 1 (AP-1) (AID 2282931). Conditions: HepG2 Attagene cis-factorial AP-1 reporter mRNA; actives raise or lower the signal. The essentials: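 Multiplexed HepG2 reporter assay, 24 h dosing. mRNA induction detected by RT-PCR plus capillary electrophoresis. Activity fitted in both directions against DMSO.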

A short description of assay [7]: ATG_AP_2_CIS: Attagene CIS-FACTORIAL HepG2 Assay for human Activator Protein 2 (AP-2) (AID 2282932). Conditions: HepG2 AP-2 cis-reporter, Attagene transcription factor profiling; actives raise or lower the signal. The essentials:
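HepG2 cells were transiently transfected with multiple cis-promoter reporter transcription units and dosed for 24 h. Reporter mRNA was measured by RT-PCR with capillary electrophoresis fluorescence; bidirectional fits relative to DMSO baseline.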

The target of assay [8] is Retinoic acid receptor alpha (Homo sapiens) (UniProt P10276). In words: ATG_DR5_RAR_CIS: Attagene CIS-FACTORIAL HepG2 Assay for human Retinoic Acid Receptor Alpha (RARE), DR5 submotif (AID 2282934). The conditions noted are these: HepG2 Attagene cis-factorial RARE DR5 reporter, mRNA; actives raise or lower the signal. The essentials: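 Endpoint fitted in both directions relative to DMSO as negative control. It reflects DR5 cis-element reporter mRNA induction in transiently transfected HepG2 cells, measured 24 h after dosing through RT-PCR and fluorescent capillary electrophoresis.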

In assay [9] the target is Transcription factor E2F1 (Homo sapiens) (UniProt Q01094). In words: ATG_E2F_CIS: Attagene CIS-FACTORIAL HepG2 Assay for human E2F Transcription Factor 1 (AID 2282935). Conditions: HepG2 Attagene cis-reporter, E2F reporter RNA transcripts; actives raise or lower the signal. The essentials: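 HepG2 cells transiently transfected with multiplexed cis-element reporter units, dosed for 24 h. Reporter mRNA measured by RT-PCR, 6-FAM primer-extension labeling, HpaI digestion and capillary electrophoresis; bidirectional fit versus DMSO baseline.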

A short description of assay [10]: ATG_M_61_CIS: Attagene CIS-FACTORIAL HepG2 Assay for M61 Transcription Factor (Internal Marker) (AID 2282937). The conditions noted are these: HepG2 Attagene CIS-FACTORIAL M61 internal marker reporter; actives raise or lower the signal. The essentials:
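Endogenous transcription factor activity in HepG2 is read through transiently transfected cis-element reporter units. After 24 h dosing, RNA undergoes reverse transcription, PCR and primer extension with 6-FAM before capillary electrophoresis; DMSO-referenced bidirectional fit.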

Assay [11] in a line: ATG_EGR_CIS: Attagene CIS-FACTORIAL HepG2 Assay for human Early Growth Response 1 (EGR1) (AID 2282938). The conditions noted are these: HepG2 Attagene CIS-FACTORIAL EGR reporter mRNA; actives raise or lower the signal. The essentials: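 Activity is taken as induction or loss of reporter mRNA versus DMSO, fitted bidirectionally. Transcripts from cis-regulated reporter units in transiently transfected HepG2 were measured after 24 h by RT-PCR with capillary electrophoresis.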

Assay [12] in a line: ATG_M_19_CIS: Attagene CIS-FACTORIAL HepG2 Assay for M19 Transcription Factor (Internal Marker) (AID 2282939). The conditions noted are these: HepG2 Attagene CIS-FACTORIAL M19 internal marker reporter; actives raise or lower the signal. The essentials: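 HepG2, MRTU transient transfection, 24 h dosing. Total RNA → RT-PCR → 6-FAM primer extension → HpaI digest → CE fluorescence. Bidirectional curve fit, DMSO negative control.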

Assay [13] in a line: ATG_ERE_CIS: Attagene CIS-FACTORIAL HepG2 Assay for Estrogen Response Element (ERE) (AID 2282940). The conditions noted are these: HepG2 ERE cis-reporter, Attagene RNA transcript; actives raise or lower the signal. The essentials: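 After a 24 h chemical treatment, RNA from reporter-transfected HepG2 cells is reverse-transcribed, PCR-amplified and fluorescently labelled. Fragments separated by capillary electrophoresis give reporter signal; DMSO serves as negative control.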

The target of assay [14] is Hepatocyte nuclear factor 3-beta (Homo sapiens) (UniProt Q9Y261). In words: ATG_FoxA2_CIS: Attagene CIS-FACTORIAL HepG2 Assay for human Forkhead box A2 (FOXA2) (AID 2282942). Conditions: HepG2 cis-reporter transcription factor activity, 24 h; actives raise or lower the signal. The essentials: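 Reporter transcript induction is measured by fluorescence after capillary electrophoresis of RT-PCR products from HepG2 cells exposed 24 h. Cis-regulated reporter units report endogenous factor activity; curves fitted both directions against DMSO.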

Assay [15] can be described thus: ATG_FoxO_CIS: Attagene CIS-FACTORIAL HepG2 Assay for human Forkhead box O (FoxO) (AID 2282943). Conditions: HepG2 Attagene cis-reporter, FoxO element, mRNA; actives raise or lower the signal. The essentials:
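Values reflect reporter mRNA induction or loss in HepG2 cells 24 h post-dosing, fitted bidirectionally with DMSO as negative control and baseline. Detection used RT-PCR and fluorescence capillary electrophoresis.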

Assay [16] is described as follows: ATG_GATA_CIS: Attagene CIS-FACTORIAL HepG2 Assay for human GATA Binding Protein (AID 2282944). Conditions: HepG2 GATA cis-element reporter, Attagene multiplex mRNA; actives raise or lower the signal. The essentials: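 Cells: HepG2, transiently transfected with cis-regulated reporter transcription units. Exposure: 24 h. Detection: RT-PCR plus capillary electrophoresis of FAM-labeled fragments. Analysis: bidirectional, DMSO as baseline.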

A short description of assay [17]: ATG_BRE_CIS: Attagene CIS-FACTORIAL HepG2 Assay for human Bone Morphogenetic Protein (BMP) Response Element (BRE) (AID 2282933). The conditions noted are these: HepG2 BMP response element reporter, Attagene transcription factor profiling; actives raise or lower the signal. The essentials: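 Fluorescence-labelled reporter cDNA fragments, separated by capillary electrophoresis, gave the signal for this component of a 52-readout multiplex. HepG2 cells were transfected, exposed to chemicals for 24 h, and compared with DMSO using bidirectional fitting.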

Assay [18] in a line: ATG_E_Box_CIS: Attagene CIS-FACTORIAL HepG2 Assay for human Enhancer Box (E-box) (AID 2282936). Conditions: HepG2 E-box cis-reporter transcription, actives raise or lower the signal. The essentials: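 HepG2 cells transiently transfected with multiplexed cis-element reporter units sensing endogenous transcription factor activity; 24 h compound exposure. Reporter mRNA measured by RT-PCR, 6-FAM primer extension, HpaI digestion and capillary electrophoresis; bidirectional fit versus DMSO.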

Assay [19] can be described thus: ATG_Ets_CIS: Attagene CIS-FACTORIAL HepG2 Assay for human Erythroblast Transformation Specific (ETS) (AID 2282941). The conditions noted are these: HepG2 ETS cis-reporter transcription, actives raise or lower the signal. The essentials:
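HepG2 cells transfected with multiple cis-regulated reporter units measuring endogenous ETS-driven transcription, 24 h after dosing. Reporter mRNA quantified by RT-PCR with capillary electrophoresis; bidirectional fit relative to DMSO.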

Records with an inconclusive call do not appear. Active and inactive are the calls of the source. Rule for the calls, unless noted: active = hit-call score of the fitted dose curve at least 0.9, where 1 is the maximum; inactive = score below 0.9.

Chain of Retinoic acid receptor alpha (Homo sapiens) (P10276 whole entry, looked up): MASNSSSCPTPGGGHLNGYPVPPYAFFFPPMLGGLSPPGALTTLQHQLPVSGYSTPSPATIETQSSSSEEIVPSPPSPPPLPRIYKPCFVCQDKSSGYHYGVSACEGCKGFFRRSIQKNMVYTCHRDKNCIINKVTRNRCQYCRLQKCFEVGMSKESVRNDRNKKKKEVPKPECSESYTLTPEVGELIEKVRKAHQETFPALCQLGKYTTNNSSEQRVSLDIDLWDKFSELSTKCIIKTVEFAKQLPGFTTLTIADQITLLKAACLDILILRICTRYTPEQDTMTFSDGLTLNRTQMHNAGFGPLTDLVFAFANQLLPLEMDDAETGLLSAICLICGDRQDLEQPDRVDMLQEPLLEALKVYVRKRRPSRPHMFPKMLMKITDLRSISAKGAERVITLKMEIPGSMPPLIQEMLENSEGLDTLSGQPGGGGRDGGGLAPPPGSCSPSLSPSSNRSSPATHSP
Chain of CCAAT/enhancer-binding protein beta (Homo sapiens) (P17676 whole entry, looked up): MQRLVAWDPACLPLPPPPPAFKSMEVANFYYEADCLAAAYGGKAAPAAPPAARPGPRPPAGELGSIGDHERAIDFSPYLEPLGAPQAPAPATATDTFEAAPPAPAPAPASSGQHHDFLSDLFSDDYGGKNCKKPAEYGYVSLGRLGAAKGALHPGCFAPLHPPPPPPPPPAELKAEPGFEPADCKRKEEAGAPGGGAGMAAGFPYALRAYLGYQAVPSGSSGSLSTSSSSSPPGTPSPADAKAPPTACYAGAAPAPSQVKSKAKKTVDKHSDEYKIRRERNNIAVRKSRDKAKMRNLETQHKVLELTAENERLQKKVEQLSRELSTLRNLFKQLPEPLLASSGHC
Chain of Aryl hydrocarbon receptor (Homo sapiens) (P35869 whole entry, looked up): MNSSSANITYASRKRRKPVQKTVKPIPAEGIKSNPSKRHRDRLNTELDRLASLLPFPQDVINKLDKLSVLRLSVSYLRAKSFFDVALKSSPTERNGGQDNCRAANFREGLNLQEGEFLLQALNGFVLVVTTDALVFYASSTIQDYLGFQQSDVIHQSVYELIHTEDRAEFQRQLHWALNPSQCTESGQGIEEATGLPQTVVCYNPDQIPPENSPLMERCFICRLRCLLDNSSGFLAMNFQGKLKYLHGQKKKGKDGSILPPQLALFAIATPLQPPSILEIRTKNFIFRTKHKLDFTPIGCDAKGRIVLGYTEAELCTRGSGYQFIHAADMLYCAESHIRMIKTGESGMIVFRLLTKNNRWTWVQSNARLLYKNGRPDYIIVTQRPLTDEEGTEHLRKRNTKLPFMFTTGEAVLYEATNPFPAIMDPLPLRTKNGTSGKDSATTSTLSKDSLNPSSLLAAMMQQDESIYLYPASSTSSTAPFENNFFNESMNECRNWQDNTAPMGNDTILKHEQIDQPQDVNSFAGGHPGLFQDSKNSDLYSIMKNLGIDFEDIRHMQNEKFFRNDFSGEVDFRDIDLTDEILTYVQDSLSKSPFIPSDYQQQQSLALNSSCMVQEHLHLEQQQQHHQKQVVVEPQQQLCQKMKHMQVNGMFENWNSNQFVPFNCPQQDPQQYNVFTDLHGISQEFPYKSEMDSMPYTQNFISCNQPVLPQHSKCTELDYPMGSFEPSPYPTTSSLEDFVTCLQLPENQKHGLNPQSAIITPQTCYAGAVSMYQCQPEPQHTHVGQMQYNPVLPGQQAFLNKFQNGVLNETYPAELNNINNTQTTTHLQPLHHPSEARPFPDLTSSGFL
Chain of Transcription factor E2F1 (Homo sapiens) (Q01094 whole entry, looked up): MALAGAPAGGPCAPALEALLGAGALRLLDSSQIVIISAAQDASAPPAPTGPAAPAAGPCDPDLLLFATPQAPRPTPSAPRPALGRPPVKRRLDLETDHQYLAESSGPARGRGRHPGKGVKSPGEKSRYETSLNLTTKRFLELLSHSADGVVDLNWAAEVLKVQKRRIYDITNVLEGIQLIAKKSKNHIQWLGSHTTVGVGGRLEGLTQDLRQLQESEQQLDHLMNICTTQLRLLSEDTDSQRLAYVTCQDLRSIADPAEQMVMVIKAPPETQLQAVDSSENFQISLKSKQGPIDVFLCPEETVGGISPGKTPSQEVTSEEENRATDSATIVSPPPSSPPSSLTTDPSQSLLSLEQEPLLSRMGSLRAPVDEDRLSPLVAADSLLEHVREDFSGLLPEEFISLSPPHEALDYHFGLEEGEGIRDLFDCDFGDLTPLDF
Chain of Hepatocyte nuclear factor 3-beta (Homo sapiens) (Q9Y261 whole entry, looked up): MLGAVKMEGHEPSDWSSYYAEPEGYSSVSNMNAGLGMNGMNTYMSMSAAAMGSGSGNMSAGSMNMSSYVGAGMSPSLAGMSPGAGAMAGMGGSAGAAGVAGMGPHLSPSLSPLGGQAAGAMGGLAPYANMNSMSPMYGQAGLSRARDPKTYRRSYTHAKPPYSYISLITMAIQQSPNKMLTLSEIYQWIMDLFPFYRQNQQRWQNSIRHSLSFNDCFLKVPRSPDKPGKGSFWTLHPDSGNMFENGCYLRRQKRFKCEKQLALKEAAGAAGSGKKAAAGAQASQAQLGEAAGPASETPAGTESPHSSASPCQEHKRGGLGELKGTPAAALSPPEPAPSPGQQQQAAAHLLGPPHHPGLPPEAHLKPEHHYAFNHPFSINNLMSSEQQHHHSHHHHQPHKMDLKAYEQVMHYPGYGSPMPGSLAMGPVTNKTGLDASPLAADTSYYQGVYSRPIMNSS

Take `CCCCOC(=O)CCC(C)=O`: the result in [1], in [2], in assay [3], in [4], in [5] and in assay [6] was inactive. Further, the result in [7], in assay [8], in assay [9], in assay [10], in [11] and in assay [12] was inactive. Further, the call in assay [13], in [14], in assay [15] and in assay [16] was inactive.
As a reminder, the AC50 is the concentration giving half of the maximal activity seen. For the compound `C=CCOC(=O)c1ccc(C(=O)OCC=C)c(C(=O)OCC=C)c1`, the compound was classed as inactive in assay [1], in assay [2], in [3], in assay [4], in assay [5] and in assay [6]. Besides, the call in assay [7], in assay [17], in assay [8], in [9], in assay [10] and in assay [11] was inactive. For the same compound, the compound was classed as inactive in assay [12], in [19], in assay [14] and in [16]. Further, the half-maximal activity concentration (AC50) was 140 µM (active) in assay [18] and 22.8 µM (active) in [13].
With `C=CCNCC=C`, the result in assay [1], in assay [2], in [3], in [4], in assay [5] and in assay [6] was inactive. For the same compound, the call in assay [7], in [17], in [8], in [9], in assay [18] and in assay [10] was inactive. In addition, the outcome in assay [12], in assay [13], in [19], in assay [14], in [15] and in [16] was inactive.
Consider `CC(C)=CCl`, for which the outcome in assay [1], in [2], in [3], in [4], in assay [5] and in assay [6] was inactive. Moreover, the result in assay [7], in assay [17], in [8], in assay [9], in assay [18] and in assay [10] was inactive. The call in [11], in assay [12], in assay [13], in [19], in assay [14] and in assay [15] was inactive. The result in assay [16] was inactive.
`O=S(=O)(O)c1ccc(N=Nc2c(O)ccc3ccccc23)cc1`: the outcome in assay [1], in assay [2], in assay [3], in assay [4], in [6] and in assay [7] was inactive. In addition, the call in [17], in assay [8], in assay [9], in [18], in assay [10] and in assay [12] was inactive. For the same compound, the compound was called inactive in assay [19] and in assay [16]. The concentration at half-maximal activity (AC50) in assay [5] is 1.3 µM (active); in assay [14], 7.83 µM (active).
